“And” between values parts separate entries of the source, which are not always exact repeats. Equal values may be shown once. Results filed as inconclusive are left out. The source holds several records for some structures; these can differ, active in one and inactive in another. The source made the active and inactive calls. Rule for the calls: active = hit-call score of the fitted dose curve at least 0.9, where 1 is the maximum; inconclusive = response in the unintended direction; inactive = score below 0.9.
assay: TOX21_p53_BLA_p3_viability: Viability Assessment in the Tox21 HCT-116 p53 Agonism Beta-lactamase Assay, Phase 3 (AID 2283593);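 note: cells exposed to compound for 16 h before reading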
Text: TOX21_p53_BLA_p3 is a cell-based, single-readout assay that uses HCT116, a human intestinal cell line, […] in a 1536-well plate.TOX21_p53_BLA_p3_viability is an assay readout measuring cellular ATP content and detected with CellTiter-Glo Luciferase-coupled ATP quantitation.TOX21_p53_BLA_p3_viability used a type of viability reporter where loss-of-signal activity can be used to understand changes in the cell viability. Furthermore, this assay endpoint can be referred to as a secondary readout, because this assay has produced multiple assay endpoints where this one serves a viability function. To generalize the intended target to other relatable targets, this assay endpoint is annotated to the cell cycle intended target family, where the subfamily is cytotoxicity.
Thawing Method: Place 14 mL of pre-warmed thaw medium into a 15 mL of conical tub. Remove the vial of cells to be thawed from liquid nitrogen and thaw rapidly by placing at 37C in a water bath with gentle agitation for 1-2 minutes. Decontaminate the vial by wiping with 70% ethanol before opening in a biological safety cabinet. Transfer the vial contents drop-wise into 14 mL of thaw medium in a sterile 15-mL conical tub. Centrifuge cells at 900 rpm for 4 minutes and resuspend in thaw medium. Transfer contents to the T75 tissue culture flask containing Thaw Medium and place flask in a humidified 37C/5% CO2 incubator. Switch to growth medium at first passage.Propagation Method: Aspirate medium, rinse once in DPBS, add 0.25% Trypsin/EDTA and swirl to coat the cell evenly. Add an equal volume of Growth Medium to inactivate Trypsin after 2-3 minutes incubation at 37C. Centrifuge cells at 900 rpm for 4 minutes and resuspend in growth medium. Cell should be passage or fed at least twice a week.Assay Protocol: Harvest cells from culture in growth medium and resuspend in assay medium. 2.2 Dispense 4000 cells/5 uL/well into 1536-well black/clear bottom plates using a Multidrop dispenser. After the cells were incubated at 37C for 5 hours, 23 nL of compounds dissolved in DMSO were transferred to the assay plate by a PinTool resulting in a 217-fold dilution. Incubate the plates for 16 hours at 37C, 5% CO2. Add 1 uL of 6X LiveBLAzer FRET B/G (CCF4-AM) Substrate Mixture to each well using a BioRAPTR dispenser and incubate the plates at room temperature for 2 hours. Measure fluorescence intensity at 460 and 530 nm emission and 405 nm excitation by an Envision detector. Data is expressed as the ratio of 460nm/530nm emissions. Add 4 uL of Cell-titer Glo to each well using BioRAPTR and incubate the plates at room temperature for […]. For cell viability readout that measures cytotoxicity, 4 ul/well of CellTiter-Glo reagent was added into the assay plates using a Flying Reagent Dispenser. After 30 min incubation at room temperature, the luminescence intensity in the plates was measured using a ViewLux plate reader.

Question: With `COC(=O)CSc1cc(N=c2sc(=O)n3n2CCCC3)c(F)cc1Cl` as the compound, how does the outcome read?
Answer: The outcome was “inactive”.

Question: With `CCCCOC(=O)C(C)Oc1ccc(Oc2ccc(C(F)(F)F)cn2)cc1` (centres undefined) as the compound, how does the outcome read?
Answer: The outcome was “inactive”.

Question: With `CCCOC(=O)c1ccc(C(=O)OCCC)nc1` as the compound, how does the outcome read?
Answer: The outcome was “inactive”.

Question: For `O=C(O)c1ccccc1`, which outcome is on record?
Answer: The outcome was “inactive”.

Question: With `O=C(Nc1ccc([N+](=O)[O-])cc1Cl)c1cc(Cl)ccc1O` as the compound, how does the AC50 read?
Answer: The AC50 was 159 nM (active) and 156 nM (active).

Question: Which outcome does the source give for `CCCCC(CC)COC(=O)c1ccccc1C(=O)O` (centres undefined) here?
Answer: The outcome was “inactive”.

Question: For `CCCN(CCC)c1c([N+](=O)[O-])cc(C(F)(F)F)c(N)c1[N+](=O)[O-]`, which AC50 is on record?
Answer: Its AC50 is 44.7 µM (active).

Question: With `CCCCOC(=O)[C@@H](C)Oc1ccc(Oc2ccc(C(F)(F)F)cn2)cc1` as the compound, how does the outcome read?
Answer: The outcome was “inactive”.

Question: With `COC(=O)c1ccc(I)cc1S(=O)(=O)NC(=O)Nc1nc(C)nc(OC)n1` as the compound, how does the outcome read?
Answer: Its outcome is “inactive”.

Question: For `c1ccc(Nc2ccccc2)cc1`, which outcome is on record?
Answer: The outcome was “inactive”.

Question: With `C#CCOC(=O)[C@@H](C)Oc1ccc(Oc2ncc(Cl)cc2F)cc1` as the compound, how does the outcome read?
Answer: The outcome was “inactive”.

Question: Which outcome does the source give for `CN(C)C(=O)Nc1ccc(Cl)c(Cl)c1` here?
Answer: The outcome was “inactive”.

Question: For `CC(C)(C)[C@@H](O)[C@@H](Cc1ccc(Cl)cc1)n1cncn1`, which outcome is on record?
Answer: Its outcome is “inactive”.

Question: Which outcome does the source give for `CCCN(CCC)C(=O)SCC` here?
Answer: The outcome was “inactive”.

Question: With `CC(C)(c1ccc(O)cc1)c1ccc(O)cc1` as the compound, how does the outcome read?
Answer: Its outcome is “inactive”.

Question: With `CC(C)CCCCCCc1ccc(O)cc1` as the compound, how does the AC50 read?
Answer: Its AC50 is 66.6 µM (active) and 71.5 µM (active).

Question: And the outcome?
Answer: The outcome was “inactive”.

Question: Which outcome does the source give for `CCOC(=O)c1ccc(O)cc1` here?
Answer: Its outcome is “inactive”.

Question: With `CCC(C)OC(=O)N1CCCCC1CCO` (centres undefined) as the compound, how does the outcome read?
Answer: Its outcome is “inactive”.

Question: Which outcome does the source give for `Cc1nn(C)c(Oc2ccccc2)c1C=NOCc1ccc(C(=O)OC(C)(C)C)cc1` here?
Answer: The outcome was “inactive”.

Question: What does the source list for `Oc1ccc(C(c2ccc(O)cc2)C(Cl)(Cl)Cl)cc1`?
Answer: outcome: inactive; AC50: 46.1 µM (active)

Question: With `N[C@@H](Cc1cc(I)c(Oc2ccc(O)c(I)c2)c(I)c1)C(=O)O` as the compound, how does the outcome read?
Answer: Its outcome is “inactive”.

Question: For `CCCOC(=O)NCCCN(C)C`, which outcome is on record?
Answer: Its outcome is “inactive”.

Question: For `C[C@]12C[C@H](O)[C@H]3[C@@H](CCC4=CC(=O)CC[C@@]43C)[C@@H]1CC[C@@H]2C(=O)CO`, which outcome is on record?
Answer: Its outcome is “inactive”.

Question: For `CCOC(=O)C(C)Oc1ccc(Oc2nc3ccc(Cl)cc3o2)cc1` (centres undefined), which outcome is on record?
Answer: Its outcome is “inactive”.

Question: Which outcome does the source give for `CCOC(=O)NCCOc1ccc(Oc2ccccc2)cc1` here?
Answer: The outcome was “inactive”.

Question: For `CC1(C)C(C=C(Cl)Cl)C1C(=O)OCc1cccc(Oc2ccccc2)c1` (centres undefined), which outcome is on record?
Answer: The outcome was “inactive”.

Question: With `CC(=O)[C@H]1CC[C@H]2[C@@H]3CCC4=CC(=O)CC[C@]4(C)[C@H]3CC[C@]12C` as the compound, how does the outcome read?
Answer: The outcome was “inactive”.

Question: For `O=C(O)C1(C(=O)Nc2ccc(Cl)cc2Cl)CC1`, which outcome is on record?
Answer: The outcome was “inactive”.

Question: For `CC(=O)S[C@@H]1CC2=CC(=O)CC[C@]2(C)[C@H]2CC[C@@]3(C)[C@@H](CC[C@@]34CCC(=O)O4)[C@H]12`, which outcome is on record?
Answer: The outcome was “inactive”.

Question: For `CCN(Cc1c(F)cccc1Cl)c1c([N+](=O)[O-])cc(C(F)(F)F)cc1[N+](=O)[O-]`, which outcome is on record?
Answer: The outcome was “inactive”.

Question: Which outcome does the source give for `C[C@]12CC[C@@H]3c4ccc(O)cc4C[C@@H](CCCCCCCCCS(=O)CCCC(F)(F)C(F)(F)F)[C@H]3[C@@H]1CC[C@@H]2O` (some centres undefined) here?
Answer: The outcome was “inactive”.

Question: For `C#C[C@]1(O)CC[C@H]2[C@@H]3CCC4=CC(=O)CC[C@@H]4[C@H]3CC[C@@]21CC`, which outcome is on record?
Answer: Its outcome is “inactive”.

Reference: PubChem BioAssay (EPA / NIEHS)
